# HepG2 viability = counter-screen for TGF-b inhibitors: cytotoxicity in HepG2 cells; Potency, µM (titrated, usually from 46.1 µM), inactives show at the top dose activity change, negative = cytotoxicity, usual class: cytotoxic; HepG2 CAGA-GFP viability, ATP luminescence, 18 h; 410,000 compounds, 0.76% hits; note: potency is the fitted concentration of half-maximal effect
#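 HepG2 CAGA-GFP cells (1000/well, DMEM with 1% FBS) received compound, then TGF-beta at 500 pg/mL final, and were incubated 18 hours at 37 degrees C. Viability was read by CellTiter-Glo luminescence. Media-only wells were set as complete cell-killing and DMSO as no toxicity.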
# DRD3 antagonist = blocks the human D3 dopamine receptor; D3R cells, DiscoveRx beta-arrestin luminescence, antagonist mode; hits give low values; max response, negative = inhibition, %; 360,000 compounds, 2.5% hits; AID 652054; in the data active = max response below about -50%; inconclusive = no clear call, values can overlap the other calls; note: % is set by controls: 0 for no effect and ±100 for the full control effect
# Target sequence (P35462 whole entry, looked up): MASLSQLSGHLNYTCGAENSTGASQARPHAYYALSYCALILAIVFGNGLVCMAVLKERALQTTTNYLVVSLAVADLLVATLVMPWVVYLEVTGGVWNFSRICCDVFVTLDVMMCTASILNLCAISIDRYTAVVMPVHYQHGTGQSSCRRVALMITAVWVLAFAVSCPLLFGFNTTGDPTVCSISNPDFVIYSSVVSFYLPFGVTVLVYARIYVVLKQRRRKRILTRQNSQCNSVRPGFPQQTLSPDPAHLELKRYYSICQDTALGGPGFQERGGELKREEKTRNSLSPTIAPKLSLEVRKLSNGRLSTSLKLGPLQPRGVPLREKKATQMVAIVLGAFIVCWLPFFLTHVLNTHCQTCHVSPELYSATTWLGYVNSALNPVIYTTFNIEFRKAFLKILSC
#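 Cells plated overnight at 1500 cells/well, then exposed to library compounds with dopamine controls for 90 minutes at 37 degrees C. DiscoveRx reagent added for 30–60 minutes at room temperature; luminescence read, quantitative HTS format.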
# ATXN2 expr inh = ATXN2 expression inhibition | AID 1745845 | HEK-293 ATXN2-luciferase reporter, luminescence, 24 h | Potency, µM (doses to about 57 µM), for inactives: top-dose activity change, negative = inhibition, usual class: inhibitors | 360,000 compounds, 0.72% hits; note: potency is the fitted concentration of half-maximal effect; % is set by controls: 0 for no effect and ±100 for the full control effect; nearly all actives have a fitted effect of over 55% in size
#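 ATXN2-luciferase reporter cells (luciferase flanked by upstream and downstream ATXN2 gene portions) were treated 24 h at 37 °C with compounds at up to 57 uM. SteadyGlo luminescence gave expression; GF-AFC fluorescence gave viability.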
# ATXN viability = reduces viability in counter-screen for ATXN expression inhibitors; S2 cells (HEK-293 line with an ATXN2-luciferase reporter) viability, CellTiter-Fluor protease fluorescence, 24 h; Potency, µM (highest dose often 56.7 µM), actives largely listed as cytotoxic; 400,000 compounds, 0.49% hits; note: potency is the fitted concentration of half-maximal effect; nearly all actives have a fitted effect of over 40% in size
# DRD3 agonist = agonists of human D3 dopamine receptor. P35462. D3R DiscoveRx beta-arrestin cells, luminescence, 90 min. max activation, %. 410,000 compounds, 0.58% hits. AID 652048; in the data active = max activation above about 30%; note: 0% is about no effect
#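 Agonist mode: compounds and dopamine controls were applied to plated cells for 90 min at 37 degrees C after an overnight attachment at 1500 cells/well. Luminescent read-out followed 30 - 60 minutes at room temperature with DiscoveRx detection reagent.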
# TGFb inhibitor = TGF-b pathway inhibition; HepG2 CAGA-GFP TGF-b/SMAD3 reporter, GFP fluorescence, 18 h; TGF-beta stimulated, 500 pg/mL final; 410,000 compounds, 1.2% hits; Potency, µM (top dose mostly 46.1 µM), without a hit: at the top dose activity, negative = inhibition, hits mostly inhibitors; AID 588855; note: potency is the fitted concentration of half-maximal effect; % is set by controls: 0 for no effect and ±100 for the full control effect; nearly all actives have a fitted effect of over 65% in size
#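 HEPG2 CAGA-GFP cells (1000/well, DMEM with 1% FBS) were pre-incubated 2 h at 37 degrees C, given compound by pin tool, then stimulated with TGF-beta at 500 pg/mL final for 18 h before per-cell GFP fluorescence imaging.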
# * = called active by the depositor; i = inactive; ? = inconclusive; . = not tested or not shown. An excerpt weighted towards active compounds, which were near 4.8% of everything screened. Unless noted, calls come from the whole dose curve; as a rule, active = well fitted curve in the direction sought with a large enough effect; inconclusive = small, poorly fitted or top-dose-only effect, or another doubt; inactive = no such curve, though single readings can be large; an effect the other way counts as inactive or inconclusive.
SMILES,HepG2 viability,DRD3 antagonist,ATXN2 expr inh,ATXN viability,DRD3 agonist,TGFb inhibitor
O=C(c1ccccc1)N(Cc1ccccc1)c1ccccn1,-12%,-30,-7%,i,-9,-1%
c1ccc2cc(CCO[C@H]3CCCCO3)ncc2c1,-1%,?,?,i,-1,-5%
COc1cccc(-c2nnc(SCC(=O)Nc3cc(C)on3)o2)c1,-20%,-65*,16%,i,-8,-2%
COc1cccc(OCC(=O)Nc2ccccc2NC(C)=O)c1,7%,-18,2%,?,2,10%
Cc1ccc(OCCOCCNC(C)C)c(Br)c1,-48%,-75*,-6%,i,-3,4%
COc1cc(OC)c(NC(=S)Nc2cccc(C(C)=O)c2)cc1Cl,-14%,-60*,-16%,i,-10,-19%
CC(C)(C)c1nnc(NS(=O)(=O)c2ccc(N)cc2)s1,.,.,0%,i,.,.
Cc1ccc(-c2nn3c(=O)cc(CN4CCN(C(=O)/C=C/c5ccccc5)CC4)nc3s2)cc1,1%,.,6%,i,0,-1%
CCC(C)Sc1cccc(-c2nc3ccc(Cl)cn3c2NCc2ccccc2)c1 (stereo unspecified),-7%,-22,-32%,i,0,?
Cn1c(=O)c2c(-c3ccc(Cl)cc3)n(CCc3ccccc3)cc2n(C)c1=O,-27%,.,8%,i,-4,?
Cc1onc(-c2ccccc2)c1C(=O)NCc1ccc2c(c1)OCO2,-2%,8,-27%,i,6,0%
C=CCOc1cccc(C2/C(=C(/O)c3ccc(Cl)cc3)C(=O)C(=O)N2CCN2CCOCC2)c1 (stereo unspecified),-2%,-56*,-2%,?,0,-3%
Cc1ccc(Sc2ccc(CN3CCCC3)cc2[N+](=O)[O-])cc1,-38%,-79*,-14%,i,-20,?
C#CCN(C[C@@H]1[C@@H](OC(=O)NCc2ccccc2F)[C@@H](OC(=O)NCc2ccccc2F)Cn2c(=O)n(CCCCCC)c(=O)n21)S(=O)(=O)c1ccc(C)cc1,-16%,9,2%,?,1,-15%
C(=N\Nc1nc(-c2cccnc2)nc2ccccc12)/c1ccccc1,-15%,19,-28%,.,9,-26%
CCOC(=O)c1c(C)[nH]c(C)c1S(=O)(=O)N1CCC(C(=O)Nc2cc(Cl)ccc2OC)CC1,-11%,.,-22%,i,3,-32%
CCOc1ccc(-n2cc(-c3ccccc3)c3c(N4CCC(C)CC4)ncnc32)cc1,-21%,.,.,.,10,-3%
Cc1ccc(C(=O)NC2CC3CCCC(C2)N3Cc2ccccc2)cc1 (stereo unspecified),11%,-80*,13%,i,-30,-7%
CN(C)c1ccc(-c2csc(C(O)(c3ccccc3)C(F)(F)F)n2)cc1 (stereo unspecified),16µM*,-94*,13%,i,-12,?
O=C(COCc1ccccc1)N[C@@H]1c2ccccc2CC[C@@H]1OCc1ccccc1,-5%,-10,-21%,i,-21,?
CCN(CC)CCCN=C1N[C@@H](c2cccc(F)c2)C(C(=O)OC)=C(C)N1Cc1ccccc1,-109%,-13,22µM*,25µM*,-28,?
O=C(C1CCCN(Cc2ccccc2)C1)N1CCc2ccccc2C1 (stereo unspecified),-36%,-89*,3%,i,-45,-13%
O=C(O)c1cccc2c1/C(=N/Nc1ccc([N+](=O)[O-])cc1[N+](=O)[O-])c1ccccc1-2,-1%,-54*,5%,i,-6,-6%
O=C(COc1ccc(S(=O)(=O)N2CCOCC2)cc1Cl)NC1CCCCC1,-3%,-15,-10%,i,-21,?
COC(=O)C1=C(C)N(Cc2ccccc2)C(=NCCc2c[nH]c3ccccc23)N[C@H]1c1ccccc1,10µM*,3,?,?,-20,?
SMILES,HepG2 viability,DRD3 antagonist,ATXN2 expr inh,ATXN viability,DRD3 agonist,TGFb inhibitor
Cc1cc(C(=O)N/N=C/c2cc(Br)ccc2OC(=O)c2ccccc2)n[nH]1,-35%,5,27µM*,i,2,-21%
COc1ccc(-c2cc(=S)ss2)cc1,.,.,-4%,i,6,.
O=C(NCCc1ccccc1)C(c1cccs1)N(C(=O)c1csnn1)C1CC1 (stereo unspecified),-3%,-28,13%,i,-5,-19%
Cc1ccc(NCc2cccn2-c2nnc(N3CCC(C(=O)NCc4ccc(F)cc4)CC3)s2)cc1,-25%,.,.,.,-7,.
COC(=O)COc1cccc(NS(=O)(=O)c2ccc(NC(C)=O)cc2)c1,-10%,-64*,1%,i,-6,-16%
Cc1cccnc1C(NC(=O)C1CCN(CCOc2ccc(F)cc2)CC1)c1ccc(F)cc1 (stereo unspecified),-14%,-71*,-25%,i,-15,-10%
COc1ccc(N2CCN(C(=O)CSc3nnnn3-c3ccc4c(c3)OCCO4)CC2)cc1,2%,16,0%,i,14,-4%
CN1/C(=C/c2cc[n+](C)c3ccccc23)C=Cc2ccccc21,-17%,-18,3.8µM*,?,-11,?
CCN(C(=O)c1cc2c(Cl)nc3ccccc3c2s1)c1cccc(Cl)c1,7%,.,8%,i,3,-1%
Clc1ccc(N2CCN(Cc3ccc(Br)o3)CC2)cc1,-16%,-52*,-15%,i,-22,-6%
CSc1nc(N)nc2c1ncn2CC(=O)NCc1ccc2[nH]ccc2c1,2%,13,?,i,48*,?
Cc1ccc(NC(=O)CN2C=NS(=O)(=O)c3ccccc32)cc1,2%,.,1%,i,-10,2%
Cn1c(=O)c2sccc2n2c(CCCC(=O)Nc3ccc(Cl)cc3)nnc12,0%,.,-20%,i,9,-5%
CC(C)C[C@@]12C(=O)N(c3cccc(Br)c3)C(=O)N1[C@H](c1ccc(F)cc1)[C@@H]1C(=O)N(C3CCCCC3)C(=O)[C@@H]12,1%,50,3%,?,51*,0%
COC(=O)c1sccc1S(=O)(=O)N(CC(=O)Nc1ccc(C)cc1)c1ccccc1,-10%,.,16%,i,-12,-24%
Cc1cccc(S(=O)(=O)NC(=O)C2(C)CCN2C(=O)CC2CCCCC2)c1 (stereo unspecified),3%,-4,10%,i,4,-16%
Cc1cc(C)c2c(N)c(C(=O)Nc3cccc(C)c3C)sc2n1,-2%,-7,22%,i,92*,21%
O=C(Nc1cccs1)Nc1ccc(Br)cc1F,-36%,4,-11%,i,0,11µM*
CCOC(=O)C(=CNc1ccc(NC2=NCC(C)(C)S2)cc1)C(=O)OCC,17%,104,-10%,i,52*,-14%
COc1ccc(CNc2oc(-c3ccc(COc4ccccc4C)o3)nc2C#N)cc1,14µM*,.,-1%,?,6,-11%
